Inconclusive results are not listed. Active and inactive are the calls of the source. Unless noted, calls follow the shape of the dose curve; as a rule, active = well fitted curve in the direction sought with a large enough effect; inconclusive = small, poorly fitted or top-dose-only effect, or another doubt; inactive = no such curve, though single readings can be large; an effect the other way counts as inactive or inconclusive.

Assay [1] concerns the target Lysosomal acid glucosylceramidase (Homo sapiens) (UniProt P04062). The assay is described as follows: Glucocerebrosidase-p2 (AID 348; in the data active = potency below about 10 µM; also: potency is read from the fitted curve at half-maximal effect). As to conditions: purified GBA, blue fluorogenic substrate, 40 min. A digest of the protocol:
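Compounds titrated from 0.6 nM upwards against 0.2 nM enzyme in pH 5.9 citric acid/KH2PO4, taurocholate, tween-20; blue fluorogenic substrate 80 uM, 40 min room temperature, stopped and read Ex 365/Em 440 for AC50.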

The nature of assay [2]: AP1 Signaling Pathway (AID 357; active = well fitted curve in either direction with a large enough effect, not every such curve was filed as active; also: % is scaled to controls: 0 for no effect and ±100 for the full control effect). The note with it: ME-180 AP-1-bla reporter, EGF-induced, beta-lactamase ratio, 5 h; at 7.69 µM (top of the series) unless noted. A digest of the protocol: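 First, ME-180 AP-1-bla cells were cultured overnight at 37 °C in low-serum Opti-MEM. Next, titrated compounds with EC50 EGF were incubated 5 hours. Finally, CCF4 was added for 2.5 hours and the 460/530 nm ratio recorded.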

The target in assay [3] is Cytochrome P450 1A2 (Homo sapiens) (UniProt P05177). The assay is described as follows: p450-cyp1a2 (AID 410; calls by dose curve; also: potency is read from the fitted curve at half-maximal effect;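 as to activity change, negative = inhibition: -100% = full effect of reference inhibitor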). The note with it: recombinant CYP1A2, luciferin-ME demethylation, luminescence; series mostly up to 57 µM. The procedure, abridged: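 Luminescent readout of luciferin formed from Luciferin-ME by human CYP1A2; data normalized against complete inhibition by 57 uM furafylline. Enzyme 20nM, substrate 100uM at Km, 100mM KPO4 buffer, 60 min reaction at room temperature.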
Chain of Cytochrome P450 1A2 (Homo sapiens) (P05177 whole entry, looked up): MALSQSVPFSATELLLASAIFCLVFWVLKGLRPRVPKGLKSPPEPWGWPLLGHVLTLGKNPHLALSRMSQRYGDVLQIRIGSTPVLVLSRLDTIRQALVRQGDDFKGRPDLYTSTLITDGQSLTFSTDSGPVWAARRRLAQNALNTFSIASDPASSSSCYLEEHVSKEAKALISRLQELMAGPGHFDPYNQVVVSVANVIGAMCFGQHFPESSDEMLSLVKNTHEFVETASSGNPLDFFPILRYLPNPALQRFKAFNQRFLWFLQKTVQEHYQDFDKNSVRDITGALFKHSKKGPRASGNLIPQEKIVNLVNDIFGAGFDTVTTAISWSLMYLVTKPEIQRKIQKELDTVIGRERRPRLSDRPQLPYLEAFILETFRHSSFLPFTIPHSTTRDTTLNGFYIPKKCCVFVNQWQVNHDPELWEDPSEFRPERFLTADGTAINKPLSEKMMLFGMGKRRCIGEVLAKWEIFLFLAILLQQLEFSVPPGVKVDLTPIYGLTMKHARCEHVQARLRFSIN

The nature of assay [4]: NFAT Signaling Pathway (AID 444; active = well fitted curve in either direction with a large enough effect, not every such curve was filed as active;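 also: carbachol stimulus at about its EC50 of 1 µM final; % is scaled to controls: 0 for no effect and ±100 for the full control effect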). As to conditions: Jurkat NFAT-bla M1, carbachol, beta-lactamase ratio, 5 h; at 7.69 µM (top of the series) unless noted. A digest of the protocol:
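Jurkat cells carrying an NFAT-driven β-lactamase reporter and co-transfected muscarinic M1 receptor were treated with compound plus carbachol (1 uM final, an EC50 level) for 5 h at 37 °C. CCF4 loading followed for 1 h at RT; 460/530 nm ratio gave %activity.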

Assay [5] in a line: Stat Signaling Pathway (AID 446; active = well fitted curve in either direction with a large enough effect, not every such curve was filed as active;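 also: ME-180 cervical cancer cells given 40 pM IL-6 alongside compound; SIE-controlled beta-lactamase reporter measured as 460/530 nm FRET emission ratio; % is scaled to controls: 0 for no effect and ±100 for the full control effect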). The note with it: ME-180 SIE beta-lactamase reporter, IL-6 stimulated, 5 h; at 7.69 µM (top of the series) unless noted. The procedure, abridged:
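Screening format detects activators and inhibitors alike: ME-180 SIE-bla cells stimulated at 40 pM IL-6 for 5 hrs with compound, then dual-emission beta-lactamase read at 405 nm excitation.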

The target of assay [6] is Glucocorticoid receptor (Homo sapiens) (UniProt P04150). The assay is described as follows: GR-GFP Redistribution (AID 450;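 active = compounds whose dose series gives a full or clear partial fitted curve of increased nuclear translocation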; also: potency is read from the fitted curve at half-maximal effect). As to conditions: U2OS GR-GFP nuclear translocation, laser cytometry, 2 h.
Chain of Glucocorticoid receptor (Homo sapiens) (P04150 whole entry, looked up): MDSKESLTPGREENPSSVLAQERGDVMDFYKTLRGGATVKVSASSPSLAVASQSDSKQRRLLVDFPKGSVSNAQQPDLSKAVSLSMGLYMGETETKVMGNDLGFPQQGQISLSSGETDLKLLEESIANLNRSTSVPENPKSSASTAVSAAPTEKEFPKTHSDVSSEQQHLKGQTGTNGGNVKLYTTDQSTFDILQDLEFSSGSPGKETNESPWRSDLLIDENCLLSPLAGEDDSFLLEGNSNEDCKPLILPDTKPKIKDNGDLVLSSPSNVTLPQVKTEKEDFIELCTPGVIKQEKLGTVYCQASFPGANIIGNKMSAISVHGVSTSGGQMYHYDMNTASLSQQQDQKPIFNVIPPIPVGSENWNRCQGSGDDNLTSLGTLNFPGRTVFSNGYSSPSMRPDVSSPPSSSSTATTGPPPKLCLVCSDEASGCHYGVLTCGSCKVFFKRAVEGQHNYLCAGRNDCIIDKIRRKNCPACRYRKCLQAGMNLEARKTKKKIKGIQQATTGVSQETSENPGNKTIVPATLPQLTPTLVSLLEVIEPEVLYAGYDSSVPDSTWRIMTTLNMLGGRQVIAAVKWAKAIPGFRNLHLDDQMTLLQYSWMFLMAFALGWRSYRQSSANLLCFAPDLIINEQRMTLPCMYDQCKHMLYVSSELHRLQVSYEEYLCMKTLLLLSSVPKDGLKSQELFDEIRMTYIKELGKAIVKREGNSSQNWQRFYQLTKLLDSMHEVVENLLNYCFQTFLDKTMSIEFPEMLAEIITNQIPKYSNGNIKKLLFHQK
Assay [7] has the same target. The assay is described as follows: GR-EFC Redistribution (AID 451; calls by dose curve; also: potency is read from the fitted curve at half-maximal effect). As to conditions: CHO-K1 GR-EFC translocation, beta-gal luminescence, 2 h. A digest of the protocol:
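CHO-K1 cells stably expressing nuclear-localized β-gal enzyme acceptor and GR fused C-terminally to the enzyme donor fragment; ligand-driven nuclear translocation restores β-gal by complementation. Compounds titrated up to 46 uM final, 2 h at 37 °C; luminescence read.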

In assay [8] the target is Mitogen-activated protein kinase 10 (Mus musculus) (UniProt Q61831). The assay is described as follows: JNK3 AlphaScreen Assay (AID 530; active = well fitted curve in either direction with a large enough effect, not every such curve was filed as active;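 also: kinase came from lysate of stimulated human HepG2 cells; signal reports phosphorylation of biotinylated GST-cJun 1-79 at Ser73 with 10 µM ATP; % is scaled to controls: 0 for no effect and ±100 for the full control effect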). The note with it: JNK3 lysate, c-Jun phosphorylation; series mostly up to 57.1 µM. The procedure, abridged:
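Inhibitors reduce antibody binding to phosphorylated biotin-cJun, lowering AlphaScreen luminescence. Lysates from HepG2 cells pre-activated by IL-1beta plus TNF-alpha supplied JNK3; compounds were titrated.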
Background: In Alpha technology, singlet oxygen from a donor bead excites a nearby acceptor bead.

Assay [9] addresses 3',5'-cyclic-AMP phosphodiesterase 4B (Homo sapiens) (UniProt Q07343). The assay can be described thus: qHTS Assay for Inhibitors of PDE-IV (AID 607; active = well fitted activation curve with a large enough effect in the main read-out, with a control signal flat, not every such curve was filed as active; also: % of control where 0% means no effect). The note with it: HEK293 ACTOne CNG channel cells, membrane potential fluorescence; series mostly up to 22.9 µM. The procedure, abridged:
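The readout is membrane depolarisation from a cAMP-sensing CNG channel, detected with a potential dye at ex 535/em 590. Cells were HEK293-derived (endogenous PDE-IV) at 1000 cells/well, titrated up to 22.9 uM final.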
For orientation: qHTS replaces the single test concentration by a dilution series.

A short description of assay [10]: Confirmation and Secondary Assay for Modulators of Hemoglobin Beta Chain Splicing at IVS2 654 locus (AID 910).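 Also: per-well total GFP intensity by laser scanning cytometry after 2-day treatment; % of control where 0% means no effect.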 The note with it: HeLa EGFP-654 splicing reporter, GFP fluorescence, 48 h; series mostly up to 38.3 µM. The procedure, abridged:
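HeLa cells stably carrying EGFP interrupted by mutant beta-globin IVS2-654 intron (CMV-driven) were treated with compound for 2 days at 37C; corrected splicing was scored as total peak GFP intensity per well (488 nm excitation, 500-520 nm emission).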

Assay [11] can be described thus: Confirmation and Secondary Assay for Modulators of Hemoglobin Beta Chain Splicing at IVS2 705 locus (AID 930).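 Also: HeLa cells stably expressing the EGFP-705 splicing reporter; GFP fluorescence per well restored by corrected splicing of the IVS2-705 intron in EGFP; % of control where 0% means no effect.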 The note with it: HeLa EGFP-705 splicing reporter, GFP fluorescence, 48 h; series mostly up to 38.3 µM. A digest of the protocol: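 Stable HeLa line with EGFP disrupted by mutant beta-globin intron 2 (705). Overnight attachment, then 2 days of compound at 37C, 5% CO2. Signal: peak GFP intensity summed over objects 5-250 µm.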

Assay [12] is described as follows: qHTS Assay for Lipid Storage Modulators (AID 1519; calls by dose curve). The note with it: Drosophila S3 cells, BODIPY lipid droplet/cell ratio, laser cytometry, cells loaded with oleic acid; for activity change, negative = inhibition: at 57.5 µM (top of the series). The procedure, abridged:
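Cells seeded at 5,000 per well were treated with compounds over a concentration series and loaded with oleic acid (400 uM, as added). Lipid droplet fluorescence (488 nm excitation, 500-530 nm channel) was read by laser-scanning cytometry and normalized to 20 uM Triacsin C.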

Assay [13] has as its target Ubiquitin carboxyl-terminal hydrolase 1 (Homo sapiens) (UniProt O94782). The assay can be described thus: Inhibitors of USP1/UAF1: Pilot qHTS (AID 504865). Also: nearly all actives have a fitted effect of over 35% in size. Also: potency is read from the fitted curve at half-maximal effect. The note with it: purified USP1/UAF1, Ub-rhodamine cleavage fluorescence; series mostly up to 54.9 µM. The procedure, abridged: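 Deubiquitinase activity followed as kinetic rhodamine fluorescence release from 150 nM Ub-Rho. 1 nM USP1/UAF1 with compound, after 15 min room-temperature preincubation, in HEPES pH 7.8 buffer containing TCEP, EDTA, BSA and Tween-20.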

The nature of assay [14]: Primary qHTS for small molecule stabilizers of the endoplasmic reticulum resident proteome: Secreted ER Calcium Modulated Protein (SERCaMP) assay (AID 1508630). Also: % is scaled to controls: 0 for no effect and ±100 for the full control effect. As to conditions: SH-SY5Y GLuc-SERCaMP (Gaussia luciferase released on ER calcium loss) secretion, thapsigargin, luminescence; series mostly up to 38.4 µM. A digest of the protocol:
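GLuc-SERCaMP-expressing SH-SY5Y cells, pretreated 16 h with compound, are challenged with thapsigargin to empty ER calcium stores; after 4 h, coelenterazine is added directly to the medium and luminescence is imaged.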

In assay [15] the target is Cytochrome P450 3A4 (Homo sapiens) (UniProt P08684). The assay can be described thus: qHTS Assay for Activators of Cytochrome P450 3A4 (AID 885). Also: nearly all actives have a fitted effect of over 65% in size. As to conditions: recombinant CYP3A4, Luciferin-PPXE luminescence, 60 min; series mostly up to 57.1 µM. A digest of the protocol:
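Steps: enzyme/substrate mix dispensed; compound added, 10 min RT; NADPH regeneration solution added, 60 min RT; luciferin detection buffer stops reaction; 20 min later luminescence measured.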

For assay [16] the target is unchanged. The assay is described as follows: qHTS Assay for Inhibitors and Substrates of Cytochrome P450 3A4 (AID 884). Also: nearly all actives have a fitted effect of over 50% in size. Also: potency is read from the fitted curve at half-maximal effect. As to conditions: recombinant CYP3A4, Luciferin-PPXE luminescence; series mostly up to 57.1 µM. The procedure, abridged: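 20 nM human CYP3A4 with 25 uM Luciferin-PPXE (at KM) in 200 mM KPO4, preincubated 10 min with compound; NADPH regeneration started a 60 min RT reaction. Luciferin detected by luminescence, normalized to 57 uM ketoconazole as full inhibition.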

Assay [17] can be described thus: qHTS Assay for Identification of Small Molecule Agonists for Hypoxia Response Element Signaling Pathway (AID 914; active = well fitted activation curve with a large enough effect in the signal ratio, with a control signal flat, not every such curve was filed as active; the % refers to the signal ratio; also: % of control where 0% means no effect). As to conditions: ME-180 (cervical carcinoma) HRE-bla reporter, beta-lactamase ratio, CoCl2, 17 h; activation: stronger effect = higher value. A digest of the protocol: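 Reporter activity (beta-lactamase, CCF4 460nm/530nm ratio) in HRE-bla ME-180 cells is recorded after 17 h compound exposure with EC50 CoCl2 at 37 degrees Celsius. AC50 values come from titration data.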

Assay [18] deals with Cytochrome P450 2C19 (Homo sapiens) (UniProt P33261). The assay is described as follows: qHTS Assay for Inhibitors and Substrates of Cytochrome P450 2C19 (AID 899). Also: potency is read from the fitted curve at half-maximal effect; nearly all actives have a fitted effect of over 60% in size. As to conditions: recombinant CYP2C19, luciferin-H EGE luminescence; series mostly up to 57.1 µM. A digest of the protocol: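 Human CYP2C19 (5nM) with Luciferin-H EGE at 10uM (its KM) in 50mM KPO4 was preincubated with compound for 10 min at 37C. NADPH regeneration started a 60 min 37C reaction. Luciferin was read by luminescence, normalized to 57uM ketoconazole.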
Chain of Cytochrome P450 2C19 (Homo sapiens) (P33261 whole entry, looked up): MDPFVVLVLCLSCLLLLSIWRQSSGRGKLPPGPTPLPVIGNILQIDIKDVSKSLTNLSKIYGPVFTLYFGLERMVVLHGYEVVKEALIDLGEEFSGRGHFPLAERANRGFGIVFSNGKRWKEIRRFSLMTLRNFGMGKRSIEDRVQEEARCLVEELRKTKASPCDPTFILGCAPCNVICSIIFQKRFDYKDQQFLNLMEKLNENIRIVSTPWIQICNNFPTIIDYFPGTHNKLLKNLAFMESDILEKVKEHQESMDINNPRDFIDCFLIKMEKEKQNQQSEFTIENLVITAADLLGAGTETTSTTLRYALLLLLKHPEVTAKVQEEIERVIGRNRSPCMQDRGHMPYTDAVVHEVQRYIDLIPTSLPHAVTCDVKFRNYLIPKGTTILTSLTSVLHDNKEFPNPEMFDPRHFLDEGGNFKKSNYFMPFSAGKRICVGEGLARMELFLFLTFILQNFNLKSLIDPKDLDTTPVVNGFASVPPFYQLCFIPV

Setting [19] is: measured here: cell count channel max response.
[20] abbreviates: measured here: lipid channel max response.

Chain of Ubiquitin carboxyl-terminal hydrolase 1 (Homo sapiens) (O94782 whole entry, looked up): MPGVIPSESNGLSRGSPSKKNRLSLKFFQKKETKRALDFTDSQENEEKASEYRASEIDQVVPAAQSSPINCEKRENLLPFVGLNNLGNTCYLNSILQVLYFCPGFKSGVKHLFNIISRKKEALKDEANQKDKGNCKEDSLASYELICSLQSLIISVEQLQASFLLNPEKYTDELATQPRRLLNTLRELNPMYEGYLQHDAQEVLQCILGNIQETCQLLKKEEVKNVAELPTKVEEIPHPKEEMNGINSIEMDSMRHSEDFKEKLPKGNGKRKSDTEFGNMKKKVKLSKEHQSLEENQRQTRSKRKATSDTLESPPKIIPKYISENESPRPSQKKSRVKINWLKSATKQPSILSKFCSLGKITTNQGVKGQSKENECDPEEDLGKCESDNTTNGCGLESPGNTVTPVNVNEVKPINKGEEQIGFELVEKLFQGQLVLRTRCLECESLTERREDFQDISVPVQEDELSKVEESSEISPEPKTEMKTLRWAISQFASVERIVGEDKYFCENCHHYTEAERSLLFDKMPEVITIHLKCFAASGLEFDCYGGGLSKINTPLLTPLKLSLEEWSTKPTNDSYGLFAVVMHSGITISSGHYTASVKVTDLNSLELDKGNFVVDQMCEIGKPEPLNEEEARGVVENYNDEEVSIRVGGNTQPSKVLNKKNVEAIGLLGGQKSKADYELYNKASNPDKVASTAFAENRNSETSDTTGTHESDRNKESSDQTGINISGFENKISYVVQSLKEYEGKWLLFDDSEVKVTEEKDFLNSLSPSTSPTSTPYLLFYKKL
Chain of 3',5'-cyclic-AMP phosphodiesterase 4B (Homo sapiens) (Q07343 whole entry, looked up): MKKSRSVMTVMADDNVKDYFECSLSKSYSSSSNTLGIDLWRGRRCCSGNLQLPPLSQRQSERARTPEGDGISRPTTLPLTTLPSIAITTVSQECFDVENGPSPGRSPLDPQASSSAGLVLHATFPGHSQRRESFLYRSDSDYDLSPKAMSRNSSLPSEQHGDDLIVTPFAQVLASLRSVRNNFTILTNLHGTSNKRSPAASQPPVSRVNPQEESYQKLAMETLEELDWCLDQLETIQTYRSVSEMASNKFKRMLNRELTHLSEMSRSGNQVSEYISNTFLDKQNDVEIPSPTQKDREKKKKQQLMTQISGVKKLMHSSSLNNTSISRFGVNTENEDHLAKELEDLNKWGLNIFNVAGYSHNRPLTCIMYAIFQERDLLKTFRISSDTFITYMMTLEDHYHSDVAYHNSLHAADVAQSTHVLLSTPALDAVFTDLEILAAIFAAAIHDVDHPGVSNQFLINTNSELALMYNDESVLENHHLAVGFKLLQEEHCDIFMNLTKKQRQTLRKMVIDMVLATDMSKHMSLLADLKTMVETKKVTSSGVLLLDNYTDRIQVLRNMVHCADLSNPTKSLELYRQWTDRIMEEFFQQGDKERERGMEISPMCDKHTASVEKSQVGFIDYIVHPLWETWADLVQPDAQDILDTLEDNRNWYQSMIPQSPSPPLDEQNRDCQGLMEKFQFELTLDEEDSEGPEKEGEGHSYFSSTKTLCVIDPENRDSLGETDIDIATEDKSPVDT
Chain of Lysosomal acid glucosylceramidase (Homo sapiens) (P04062 whole entry, looked up): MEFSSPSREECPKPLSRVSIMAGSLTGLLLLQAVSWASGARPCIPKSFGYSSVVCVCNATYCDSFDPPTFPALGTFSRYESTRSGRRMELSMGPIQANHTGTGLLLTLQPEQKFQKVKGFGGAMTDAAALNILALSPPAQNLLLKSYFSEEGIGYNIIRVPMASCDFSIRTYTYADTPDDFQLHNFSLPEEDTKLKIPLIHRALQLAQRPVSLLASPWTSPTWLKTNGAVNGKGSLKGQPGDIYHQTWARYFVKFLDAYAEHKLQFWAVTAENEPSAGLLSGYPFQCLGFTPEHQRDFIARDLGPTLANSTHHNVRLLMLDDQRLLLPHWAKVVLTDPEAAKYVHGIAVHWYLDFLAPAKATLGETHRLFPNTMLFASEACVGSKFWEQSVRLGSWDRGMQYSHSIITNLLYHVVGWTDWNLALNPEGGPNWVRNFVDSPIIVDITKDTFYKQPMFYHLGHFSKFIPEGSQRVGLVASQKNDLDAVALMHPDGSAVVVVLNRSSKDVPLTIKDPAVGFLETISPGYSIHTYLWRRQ
Chain of Cytochrome P450 3A4 (Homo sapiens) (P08684 whole entry, looked up): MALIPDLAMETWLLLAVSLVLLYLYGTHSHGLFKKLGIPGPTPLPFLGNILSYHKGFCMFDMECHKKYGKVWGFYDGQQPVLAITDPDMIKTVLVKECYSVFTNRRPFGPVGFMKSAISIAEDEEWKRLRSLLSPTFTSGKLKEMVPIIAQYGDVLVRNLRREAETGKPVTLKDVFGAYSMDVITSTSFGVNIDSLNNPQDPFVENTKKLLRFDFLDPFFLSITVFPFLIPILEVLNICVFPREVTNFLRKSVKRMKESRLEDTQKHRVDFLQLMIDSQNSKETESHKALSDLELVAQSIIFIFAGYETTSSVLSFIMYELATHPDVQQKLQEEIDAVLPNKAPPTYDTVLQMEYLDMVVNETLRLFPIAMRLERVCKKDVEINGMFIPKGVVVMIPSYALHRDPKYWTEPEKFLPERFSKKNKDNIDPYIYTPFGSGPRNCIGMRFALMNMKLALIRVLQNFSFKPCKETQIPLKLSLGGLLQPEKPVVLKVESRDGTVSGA

For `Cc1cnc(CNc2ncncc2-c2ccccc2C(F)(F)F)cn1`, the Potency in assay [1] is > 11.4 µM (inactive); in [6], > 46 µM (inactive); in [7], > 46 µM (inactive). Moreover, the activity change, negative = inhibition was -6.17% (inactive) in [2], 2.1% (inactive) in [4] and 7.68% (inactive) in assay [12]. Also, the Potency result in assay [3], in assay [9], in [13] and in [14] was “inactive” each time. In addition, the activity, negative = inhibition in assay [5] is -1.72% (inactive). Moreover, the result in [8], in [10] and in assay [11] was inactive. For the same molecule, the max response turned out to be 18.6% in assay [12] (setting [19]) and 28.1% in [12] (setting [20]).

As to `CN1CCN(c2ncnc3ccc(-c4ccc(C(=O)N(C)C)cc4)cc23)CC1`, the Potency is > 11.4 µM (inactive) in assay [1], > 46 µM (inactive) in assay [6] and > 46 µM (inactive) in assay [7]. For the same molecule, the activity change, negative = inhibition is -10.8% (inactive) in assay [2], 1.97% (inactive) in [4] and 2.73% (inactive) in assay [12]. Further, the Potency entry in assay [3], in assay [9], in assay [15], in [13] and in assay [14] was “inactive” in each case. In addition, the activity, negative = inhibition in [5] was -6.95% (inactive). Further, the call in assay [8] was inactive. Also, the max response in [12] (setting [19]) is 23.5%; in [12] (setting [20]) it was 25.5%.

On to `COc1ccc(CNc2ccnc(-c3ccccc3C(F)(F)F)n2)c(OC)c1`, for which the Potency in [1] was > 11.4 µM (inactive); in [3] it was 15.8 µM (active); in assay [6] it was > 46 µM (inactive); in assay [7], > 46 µM (inactive); in [16] it was 3.16 µM (active); in assay [13], 11.2 µM (active). Further, the activity change, negative = inhibition in assay [2] was -17.1% (inactive); in assay [4] it was -5.1% (inactive); in [12], 6.23% (inactive). The activity, negative = inhibition in assay [5] is 1.22% (inactive). Further, the call in assay [8], in assay [10] and in assay [11] was inactive. Besides, the Potency result in assay [9], in assay [15] and in assay [14] was “inactive” throughout. The max response in [12] (setting [19]) was 3.1%; in assay [12] (setting [20]), 8.88%.

Regarding `Cc1cnc(CNc2ncncc2-c2ccc(C(=O)N(C)C)cc2)cn1`, the Potency in assay [1] is > 11.4 µM (inactive); in assay [3], 20 µM (active); in assay [6] it was > 46 µM (inactive); in assay [7], > 46 µM (inactive). Moreover, the activity change, negative = inhibition is 5.94% (inactive) in [2], 2.85% (inactive) in assay [4] and 10.8% (inactive) in assay [12]. The activity, negative = inhibition in assay [5] is 9.42% (inactive). Moreover, the result in [8], in assay [10] and in assay [11] was inactive. Also, the Potency result in [9], in assay [15], in [13] and in [14] was “inactive” each time. In addition, the activation in assay [17] is 0.757% (inactive). Besides, the max response in [12] (setting [19]) came to 16%; in assay [12] (setting [20]), 28.5%.

As for `CNc1ccnc(-c2ccccc2C(F)(F)F)n1`, the Potency in [1] was > 11.4 µM (inactive); in assay [3], 12.6 µM (active); in assay [6], > 46 µM (inactive); in assay [7], > 46 µM (inactive). The activity change, negative = inhibition in assay [2] was 1.92% (inactive); in [4], 5.43% (inactive); in [12] it was 4.06% (inactive). For the same molecule, the activity, negative = inhibition in assay [5] is -22.6% (inactive). Also, the molecule was classed as inactive in [8], in assay [10] and in assay [11]. Moreover, the Potency result in [9], in [15], in [13] and in assay [14] was “inactive” each time. Also, the values for the max response in [12] (setting [19]) and in assay [12] (setting [20]) were 2.06% and 6.45%, respectively.

Turning to `COCCNc1cc(-c2ccccc2C(F)(F)F)ncn1`, the Potency in [1] is > 11.4 µM (inactive); in assay [3] it was 15.8 µM (active); in [6], > 46 µM (inactive); in assay [7] it was > 46 µM (inactive); in assay [18], 7.94 µM (active). Besides, the activity change, negative = inhibition is 1.05% (inactive) in assay [2], 1.43% (inactive) in assay [4] and 7.86% (inactive) in [12]. Also, the activity, negative = inhibition in assay [5] was 11% (inactive). Besides, the molecule was classed as inactive in assay [8], in [10] and in [11]. The Potency entry in [9], in assay [16], in assay [13] and in assay [14] was “inactive” in each case. Moreover, the values for the max response in assay [12] (setting [19]) and in assay [12] (setting [20]) were 16.6% and 25.3%, respectively.

For the origin of these results see PubChem BioAssay (NCATS).
